Each structure is given as a SMILES string. Compounds without any hit were thinned out: in the full panel of roughly 83,000, 20% have a hit.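 Note: values are percent growth. 100 is the growth of untreated cells, values between 100 and 0 indicate rising inhibition; between -100 and 0 indicates cell death.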 Active and inactive are the calls of the source. The calls were made as follows: active = growth percent below 10; inactive = the rest.

These results are taken from PubChem BioAssay (NCI).

This assay has as its system MDA-MB-435 melanoma. As to the kind of experiment: NCI-60 one-dose screen, 48 h (100 = growth as untreated, 0 = no growth, -100 = all killed). The conditions noted are these: 10 µM unless noted.
For the compound `O=C(Nc1ccc(-n2cc(-c3ccncc3)c(-c3ccc(Cl)c(O)c3)n2)cc1)c1cc(C(F)(F)F)cc(C(F)(F)F)c1`, the growth was 52.5% (inactive).

On to `COc1ccc(C2CC(=O)c3c(O)cc(OC4OC(COC5OC(C)C(O)C(O)C5O)C(O)C(O)C4O)cc3O2)cc1O` (stereo not given), for which the growth was 102% (inactive).

Consider `O=C(NCCNCCO)c1cc([N+](=O)[O-])cc([N+](=O)[O-])c1O`, for which the growth was 104% (inactive).

On to `O=Nc1ccc(O)c2ccccc12`, for which the growth was -63.8% (active).

With `CC(=O)N1CCN(CCNC(=O)n2cc(-c3ccncc3)c(-c3ccc(O)c(Cl)c3)n2)CC1`, the growth is 103% (inactive).

Turning to `NC(=O)c1c(Nc2ccccc2)nn2cc(-c3nc4ccccc4s3)c(N)nc12`, the growth is 102% (inactive).

Take `CC(O)CN(CCO)CCN(CCO)CC(C)O` (stereo not given): the growth is 106% (inactive).

On to `COC(=O)c1ccc2[nH]c(O)c(C(=Nc3ccc(N(C)C(=O)CN4CCN(C)CC4)cc3)c3ccc(OC)cc3)c2c1`, for which the growth was 29.6% (inactive).

With `c1ccc(C(=NNc2nc3ccccc3o2)c2ccccn2)nc1`, the growth was 25.2% (inactive).

As for `COC(=O)C(Cc1cnc[nH]1)N1CC(=O)N2[C@@H](c3ccccc3)SC[C@H]2C1=O` (stereo not given in full), the growth is 103% (inactive).

With `COC(=O)c1ccc2[nH]c(O)c(C(=Nc3ccc(N(C)C(=O)CN4CCN(C)CC4)cc3)c3ccc4c(c3)OCO4)c2c1`, the growth was 21.2% (inactive).

As for `Cc1ccc(NCc2cn(-c3ccc(C(=O)O)cc3)nc2-c2ccc(C(=O)O)cc2)cc1`, the growth is 107% (inactive).

In the case of `O=C(c1ccccc1)c1ccccc1-c1ccccc1`, the growth was -22.2% (active).

As for `CCCCCCC(C(=O)OCC)(C(=O)OCC)C1CCCCCC1`, the growth is 103% (inactive).

Regarding `COC(=O)c1ccc2[nH]c(O)c(C(=Nc3ccc(N(C)C(=O)CN4CCN(C)CC4)cc3)c3ccc([N+](=O)[O-])cc3)c2c1`, the growth is 49.9% (inactive).

With `O=C1OC(c2ccc(-c3ccccc3)cc2)=C/C1=C/c1c2ccccc2cc2ccccc12`, the growth was 102% (inactive).

Regarding `O=C(O)c1ccc(-c2nn(-c3ccc(C(=O)O)cc3)cc2CNc2ccc(Br)cc2)cc1`, the growth was 107% (inactive).

For `O=C(N/N=C\c1ccc(-c2ccc(Br)cc2)o1)c1cc2oc(-c3cccc(C(F)(F)F)c3)cc2[nH]1`, the growth is 98.9% (inactive).

For `COC(=O)c1ccc2[nH]c(O)c(C(=Nc3ccc(N(C)C(=O)CN4CCN(C)CC4)cc3)c3ccc(N)cc3)c2c1`, the growth is 90.6% (inactive).

In the case of `COC(=O)c1ccc(C(=Nc2ccc(N(C)C(=O)CN3CCN(C)CC3)cc2)c2c(O)[nH]c3ccc(C(=O)OC)cc23)cc1`, the growth was 43.6% (inactive).

Regarding `Cc1ccc(C(C)C)c(OCc2ccc(C(=O)N/N=C/c3cccc(O)c3O)cc2)c1`, the growth is 55.9% (inactive).

On to `O=C1Nc2c(c(=O)n(-c3ccccc3)c3ccccc23)C(c2ccc(Cl)cc2)N1` (stereo not given), for which the growth was 99.9% (inactive).

As for `O=c1c2c(c3ccccc3n1-c1ccccc1)NC(=S)NC2c1ccccc1` (stereo not given), the growth was 111% (inactive).

`COC(=O)c1ccc2[nH]c(O)c(C(=Nc3ccc(N(C)C(=O)CN4CCN(C)CC4)cc3)c3ccc(CCO)cc3)c2c1`: the growth is 60.8% (inactive).

On to `CCCCn1c(Cc2ccc(OC)cc2)nc2cc(OC)c(OC)cc2c1=O`, for which the growth was 83.7% (inactive).

In the case of `Cc1[nH]n(C(=S)Nc2nc3cc(Cl)c(F)cc3s2)c(=O)c1N=Nc1ccc(F)c(Cl)c1`, the growth was 124% (inactive).

Regarding `Clc1ccc(N/N=C(\c2ccccc2)c2ccccn2)nc1`, the growth is 26.6% (inactive).

Consider `c1ccc(Nc2ncc3c(n2)-c2cccn2CC3)cc1`, for which the growth is 105% (inactive).

For the compound `C=CCC(CCC(CC=C)C(=O)OCC)C(=O)OCC` (stereo not given), the growth was 104% (inactive).

As to `O=[N+]([O-])c1ccc(-c2ncc(-c3ccc(O)cc3O)[nH]2)cc1`, the growth is 121% (inactive).

Regarding `CC(=O)OC1/C=C\CC/C=C\C1` (stereo not given), the growth was 103% (inactive).

`CCN(CC)CCCNc1c2ccc(Cl)cc2nc2ccc(OC)cc12`: the growth is -90.5% (active).

Turning to `COc1cc(-c2nn(-c3ccc(NC(=O)Nc4cc(C(F)(F)F)cc(C(F)(F)F)c4)cc3)cc2-c2ccncc2)ccc1Cl`, the growth was 0.886% (active).

Regarding `CC(=O)Nc1nc(C)c(C(=O)NN)s1`, the growth was 137% (inactive).

Regarding `CC/C(=N\Nc1nc2ccccc2n1C)c1ccccn1`, the growth is 18.9% (inactive).

With `CC(=O)OCC1O[C@@H](OC(C)=O)[C@@H](NC(=O)NS(=O)(=O)c2ccccc2)C(OC(C)=O)[C@@H]1OC(C)=O` (stereo not given in full), the growth is 105% (inactive).

As for `Cc1nc2c(nnn2-c2ccccc2)c2nc(-c3ccccc3)oc(=O)c12`, the growth is 111% (inactive).

As to `CCc1ccc(C(=Nc2ccc(N(C)C(=O)CN3CCN(C)CC3)cc2)c2c(O)[nH]c3ccc(C(=O)OC)cc23)cc1`, the growth is -20.5% (active).

For `C=C[C@]1(C)C=C2C(=O)[C@@]3(O)OC[C@@]4(CCCC(C)(C)C43O)C2(O)C(O)C1` (stereo not given in full), the growth is 60.2% (inactive).

Regarding `CCOC(=O)c1c2c(cn1Cc1ccccc1)-c1oncc1CC2`, the growth is 111% (inactive).
